In ChEMBL document CHEMBL3988442, “University of Dundee, Small-Polar-MMV Screening Library” (2021):
Values joined by “and” are separate entries in the source; they are usually repeats but may differ in a detail not shown here. Equal values may be shown once. About 1,200 (3.2%) of roughly 38,000 compounds showed an effect of 50% or more. The median lay at about -58%. This is one part of a sample in which strong results are shown more often than they occur.

System: Plasmodium falciparum
Experiment: Calibr Malaria Delayed Death Assay SOP
Type: functional, organism-based
Design: scale not given: in the data most compounds retested in dose-response had high values
Details: concentration 4.99e-06 (unit not given; other assays of the set use mol/L)

SMILES | Percent Effect | Percent Effect (4.99 µM)
Cc1cccc(N2CCN(C(=O)C3CC4(CCNCC4)CN3)CC2)n1 (stereo not drawn) | -69.89% | –
Cc1cc2nc(CN(C)c3ccc(Cl)cc3)cc(=O)n2o1 | -90.64% | –
Cc1cc(C[C@@H]2CCC[C@H]2NCc2cccc(F)c2F)on1.O=C(O)CC(O)(CC(=O)O)C(=O)O | -66.07% | –
FC(F)(F)c1ccc(-c2cc(NC3CCNCC3)nc3[nH]ccc23)nc1 | -115.3% | –
Cc1cccc(-n2nnnc2C(C)(C)Nc2ccccc2C)c1 | -66.56% | –
Cn1ccnc1CN1CCC2(CC1)CN(Cc1cccnc1)C(=O)CO2.O=C(O)C(F)(F)F.O=C(O)C(F)(F)F | -38.55% | –
O=C1Nc2ccccc2/C1=C1\CCCCN1 | -131% | –
CC(C)Cc1cc(-c2cc(-c3ccc[nH]3)nc(N)c2C#N)n[nH]1 | 60.25% | –
O=C(CNC(=O)C1(c2ccc(F)cc2F)CCC1)Nc1ccccn1 | -17.94% | –
CC/C=C(\C)CN1CCC(CNC(=O)c2ccc(=O)[nH]c2)CC1 | -93.37% | –
C1CCC(c2nc3c(c(N4CC(N5CCOCC5)C4)n2)CCNCC3)C1 | -121.5% | –
O=C1NC(c2ccccc2)=N[C@@]12CC[C@@H]1CN(Cc3ccncc3)C[C@@H]12 | 12.66% | –
Cn1ncnc1CNc1ccccc1C(=O)NC(C)(C)C | -77.77% | –
Cn1cc(C[C@H]2[C@H](O)CCN2Cc2ccncc2)cn1.O=C(O)C(F)(F)F.O=C(O)C(F)(F)F | -36.65% | –
Cc1cccc(-n2cc(CN3CCN(C)[C@@H]4CS(=O)(=O)C[C@@H]43)cn2)c1 | -99.09% | –
CC(NCC1CCN(CCO)CC1)c1cccnc1 (stereo not drawn) | -40.75% | –
CCOCCN1CCN(CC(O)c2ccc(C)c(C)c2)CC1 (stereo not drawn) | -16.95% | –
CN(Cc1nnc(C2CCC2)o1)C(C(N)=O)c1cccc(F)c1 (stereo not drawn) | -103% | –
CC(NCc1ccc(OCC(N)=O)cc1)c1ccc2c(c1)CCCC2 (stereo not drawn) | 72.97% | –
CC(C)(C(=O)NCC(N)=O)c1ccccc1F | -66.81% | –
O=S(=O)(NCCN1CC=CC1)c1cncc(Cl)c1 | -138.1% | –
O=C(Nc1cnn(COc2ccc(F)cc2Cl)c1)C1CC1 | 66.71% | –
CC/N=c1\nc(NCC)nc2n1C(O)(Nc1ccc(C)cc1C)CS2 (stereo not drawn) | -60.63% | –
CCC(CO)N(Cc1ccsc1)Cc1cccc(O)c1 (stereo not drawn) | 67.4% | –
O=C1CC(c2ccncc2)c2c(c(C(=O)O)cn2-c2ccccc2)N1 (stereo not drawn) | -138.8% | –
O=C(O)C(F)(F)F.O=C(O)C(F)(F)F.c1coc(CN2C[C@@H]3OCCN(CC4CCCO4)[C@@H]3C2)c1 (stereo partly drawn) | -57.01% | –

SMILES | Percent Effect | Percent Effect (4.99 µM)
O=C(O)C(F)(F)F.O=C(O)C(F)(F)F.O=C(O)C(F)(F)F.O=C(O)C(F)(F)F.c1cc(CN2C[C@@H]3OCCN(CCN4CCCC4)[C@@H]3C2)ccn1 | -114.9% | –
COCCC1CCCCN1C(=O)c1coc(COc2ccccc2F)n1 (stereo not drawn) | – | -24.51% and -14.95%
O=C(O)C(F)(F)F.c1ccc(NC[C@@H]2CCC[C@@H]3CN(c4ncccn4)C[C@@H]32)nc1 | 71.6% | –
COCCN1CCC2(CC1)CC(OCC1CC1)c1ccc(C)cc12 (stereo not drawn) | 40.12% | –
Cn1cnc2c1CCN(Cc1ccc(Cl)c3cccnc13)C2 | -32.7% | –
COc1ccccc1N1CCC(NCc2c(C)noc2C)C1 (stereo not drawn) | 24.81% | –
CN(Cc1noc2c1CCCC2)C(=O)Nc1cncc(F)c1 | -40.24% | –
COc1cc(CN(CCCN(C)C)Cc2ccccn2)cc2c1OCO2.O=C(O)CC(O)(CC(=O)O)C(=O)O | 79.66% | –
O=C(c1cscn1)N1CCCCC1c1nc2cc(F)ccc2[nH]1 (stereo not drawn) | -66.74% | –
CO[C@@H]1CCN(Cc2ccoc2)[C@H]1Cc1ccccc1.O=C(O)C(F)(F)F | 59.96% | –
O=C(NCCc1c[nH]c2ccccc12)C1(n2cnnn2)CCCCC1 | -28.02% | –
Cc1nn(C)c(Oc2ccc(Cl)cc2)c1CN1CCC(CN)C1 (stereo not drawn) | 92.45% | –
O=C(c1coc(COc2cccc3cnccc23)n1)N1CCCCCC1 | 16.31% | –
CN(C)CCN1CCN(Cc2cccs2)Cc2cccnc21.O=C(O)C(F)(F)F.O=C(O)C(F)(F)F.O=C(O)C(F)(F)F | 77.04% | –
COc1cccc(CNc2nc(C)cc(C)n2)c1OC | -94.43% | –
COC(=O)CN1CCN(c2nc3c(s2)c(C)nn3C)C(C)C1=O (stereo not drawn) | -95.69% | –
CN1CCN(C(=O)c2cc3sccc3n2Cc2ccccc2F)CC1 | 29.89% | –
Cn1cc(NS(=O)(=O)CC2CCCCO2)cn1 (stereo not drawn) | -113.3% | –
Cc1cc(CC(=O)NC2CCCN(c3ccccc3Cl)C2=O)n[nH]1 (stereo not drawn) | -141.2% | –
COCC1c2c(cnn2CC2CC2)CCN1Cc1cc(C)on1.O=C(O)C(F)(F)F.O=C(O)C(F)(F)F (stereo not drawn) | -52.73% | –
CC1CN(C)c2ccccc2CN1C(=O)c1cc(C#N)cn1C (stereo not drawn) | -35.84% | –
CCc1nc(C2CCCN2Cc2cnc(C)cn2)no1 (stereo not drawn) | -15.63% | –
CCN1CCCC(O)(CNCc2ccc3c(c2)OCO3)C1 (stereo not drawn) | 14.07% | –
CN(Cc1ccco1)[C@@H]1CN(Cc2cccs2)C[C@@H]2CCCO[C@@H]21.O=C(O)C(F)(F)F.O=C(O)C(F)(F)F | 64.28% | –
c1cnnc(N2CCCC2CNc2ncnc3c2CCC3)c1 (stereo not drawn) | -141.7% | –
CC(C)CN1C(=O)CC[C@]12CC[C@@H](NC(=O)NCc1cccnc1)CC2.O=C(O)C(F)(F)F | -179.5% | –

SMILES | Percent Effect | Percent Effect (4.99 µM)
O=C(O)[C@@H]1CN(C(=O)c2ccc(F)c(F)c2)C[C@H]1c1cccc(F)c1 | -108.3% | –
CCC1=NN2C(=N)/C(=C\c3cccn3-c3ccc(Cl)cc3)C(=O)N=C2S1 | 17.01% | –
CNC(=O)C(C)S(=O)(=O)Cc1csc(-c2cccs2)n1 (stereo not drawn) | -44.96% | –
COCCN(C)C[C@@H]1CCC[C@@H]2CN(Cc3ccc(OC)nc3)C[C@@H]21.O=C(O)C(F)(F)F.O=C(O)C(F)(F)F | 78.92% | –
O=c1c(NCc2ccco2)c(NCC(O)CN2CCOCC2)c1=O (stereo not drawn) | -219.4% | –
Cc1ccc2nc(CN3CCC(O)(CN4CCCC4)CC3)cc(O)c2c1 | -44.54% | –
Cc1c(F)cc(C(=O)O)cc1S(=O)(=O)Nc1ccc(F)c(C#N)c1 | -35.67% | –
Cc1ncc(CN2CCCC(c3cc(C(N)=O)[nH]n3)C2)s1 (stereo not drawn) | -114.1% | –
CS(=O)(=O)CCCNCc1c(Cl)cccc1N1CCCC1 | 71.32% | –
COc1cc2c(cc1CN1C[C@@H](CN3CCOCC3)[C@@H](CO)C1)CCC2 | 19.43% | –
COCC[C@]1(O)CCN(c2ncc(Cl)cc2F)C[C@H]1C | -23.85% | –
CC(NC(=O)N1CCN(c2cccs2)CC1)c1ccc(C#N)cc1 (stereo not drawn) | 61% | –
COc1ccc(-c2ccc(C3CNCCO3)nc2)cc1.Cl (stereo not drawn) | 63.33% | –
NC(=O)c1cnc2n1CCN(C(=O)c1cccc(Cn3cccn3)c1)C2 | -26.24% | –
CC1CCN(C(=O)c2ccc(N(C)Cc3cnn(C)c3)nc2)CC1 | -165.6% | –
CC(=O)N1CCCC1c1cccc(Cc2ccccc2Cl)n1 (stereo not drawn) | -62.89% | –
Cc1cc(C)cc(CN2C[C@@H]3OCCN(CC(=O)N(C)C)[C@@H]3C2)c1.O=C(O)C(F)(F)F | -102.5% | –
O=C(Cc1ccccc1Cl)NCC1CCN(Cc2ccsc2)CC1 | 33.59% | –
COCCCN(C)C1CCCN(Cc2noc(C3CC3)n2)C1 (stereo not drawn) | -38.52% | –
CC(=O)N1CCCN(C(=O)c2cnn(C(C)(C)C)c2C)CC1 | -71.74% | –
NC(=O)N1Cc2nccn2CC(Cn2ncccc2=O)C1 (stereo not drawn) | -152.6% | –
CN1CCO[C@@H]2CN(S(=O)(=O)c3cccs3)CC[C@@H]2C1.O=C(O)C(F)(F)F | -26.8% | –
O=C(O)C(F)(F)F.O=C(O)C(F)(F)F.O=C1CO[C@@H]2CN(Cc3cccs3)C[C@H]2N1Cc1cccnc1 | -34.75% | –
O=C(NCCNc1cncc(Br)c1)c1ccc(O)cc1 | 50.22% | –
CC(C)C1SCC(=O)Nc2c1cnn2-c1ccc(Cl)cc1F (stereo not drawn) | -28.94% | –
Cc1n[nH]c(C)c1CNC(=O)N1CCCC(Cc2nccn2C)C1 (stereo not drawn) | -135.2% | –

SMILES | Percent Effect | Percent Effect (4.99 µM)
COc1cccc(CN2CC(=O)N(c3ccccc3C)CC2C)c1OC (stereo not drawn) | 52.42% | –
CCN1CCC(CNCc2cc(C)ccc2OC)C1 (stereo not drawn) | 82.22% | –
CNS(=O)(=O)CC(=O)N(Cc1c(F)cccc1Cl)C1CC1 | -68.94% | –
Cc1cc(N2CCC(c3ncc[nH]3)CC2)nc(N)n1 | -29.26% | –
CN1CC=C(CCN(C)C(=O)CCc2ccccc2)CC1 | 19.5% | –
CCN(CC)c1nc(C)cc(C(=O)Nc2cnn(CC)c2)n1 | -148% | –
CNC(=O)CN1CCC(NC2CSCCc3ccccc32)CC1 (stereo not drawn) | -108% | –
NC(=O)C(NC1CCN(CC2CCCCC2)CC1)c1ccccc1 (stereo not drawn) | -76.74% | –
COc1cccc(CNc2cc(C)nc(-c3ccncc3)n2)c1OC | 88.78% | –
CS(=O)(=O)CCN1CCC(Nc2c(Cl)cccc2C#N)CC1 | -32.59% | –
CCn1cncc1C1CC(=O)Nc2c1c(C)nn2-c1ccc(C)cc1 (stereo not drawn) | -199.9% | –
CC(C)(CNC(=O)C(C)(C)c1ccccc1F)C(N)=O | -90.26% | –
CC(C)C[C@H](NC(=O)Cn1ccc2c(Cl)cccc21)C(=O)O | -50.44% | –
COCCN(CC1CC1)c1nc(CCN)nc2ccccc12 | 8.553% | –
Cc1cncc(C(=O)N[C@@H]2CC[C@@H](N3CCOCC3)[C@@H]2O)c1 | -132.2% | –
NC(=O)c1ccc(CN2CCC(N3CCCC3)CC2)cc1 | -126.8% | –
Cn1cnc(S(=O)(=O)N2CC3(CCN(c4ccccc4)C3)C2)c1.O=C(O)C(F)(F)F | 1.109% | –
O=C1NCC(C(=O)Nc2ncc(Cc3ccc(F)cc3F)s2)N1 (stereo not drawn) | -63.93% | –
CCCc1cncnc1N1CCC(NCc2ccncc2)CC1 | 65.25% | –
CCN1CCC2(CC1)CN(C(=O)c1cccnc1)c1ccc(Cl)cc12.O=C(O)C(F)(F)F.O=C(O)C(F)(F)F | 9.219% | –
COc1ccccc1CN(Cc1cccnc1)CC1CCCO1.O=C(O)CC(O)(CC(=O)O)C(=O)O (stereo not drawn) | -1.656% | –
CN1CCN(C2CCN(CCOc3ccccc3F)CC2)C1=O | -15.81% | –
Cc1cccnc1[C@H](C)Nc1nc(-c2cccnc2)nc2c1CNC2 | 77.9% | –
CC(=O)N1CCC(c2nc3ccc(-c4ccnn4C)cn3n2)CC1.O=C(O)C(F)(F)F | -57.67% | –
CC1CN(C(=O)NCCNc2cnccn2)CCO1 (stereo not drawn) | -97.79% | –
